Wnt bcat act: activators of Wnt/beta-catenin signaling. Wnt/beta-catenin reporter cell assay, activator, plate reader. AID 743398. activation, % at 9.35 µM. 300,000 tested, 1.2% active; in the data active = activation above about 30%, passing the limit was not always enough; inconclusive = no clear call, values can overlap the other calls;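 note: 0% = neutral control wells and 100% = positive control wells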
esBAF inh: blocks esBAF chromatin remodeling in mouse ES cells | reporter increase, % at 12.5 µM | Bmi1-luciferase knock-in reporter, 24 h; 100% = twice the neutral-well signal | 350,000 tested, 2% active; in the data active = activation above about 40%; inconclusive = no clear call, values can overlap the other calls;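 note: 0% = median of the plate's neutral control wells and 100% = double that signal; a rise in the Bmi1 reporter signal indicates esBAF inhibition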
hgDAF12 agonist: hgDAF-12 agonism, primary luciferase screen. activation, % at 6.8 µM. HEK293 GAL4-hgDAF12 UAS-luciferase reporter, agonist luminescence; normalized to butyrate control. 370,000 tested, 1.8% active. AID 687014;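 active = activation above a cutoff set at the mean of all screened compounds plus 3 SD, cut at about 10% in these data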;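 note: 0% = DMSO wells and 100% = sodium butyrate wells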
hcDAF-12 act: activates DAF-12 receptor from parasite H. contortus | HEK293 hcDAF-12 lit1-tk-luc reporter, luminescence; 0% DMSO, 100% Δ7-dafachronic acid | activation, % at 6.8 µM | AID 652067 | 370,000 tested, 1.4% active;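 active = activation above the mean of all tested compounds plus 3 SD, cut at about 5.5% in these data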;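 note: 100% = response to 3 µM Δ7-dafachronic acid high control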
ssDAF-12 act: activates DAF-12 receptor from parasite S. stercoralis. HEK293 ssDAF-12/GRIP1 lit1-tk-luc reporter, luminescence; % of 3 µM dafachronic acid response. activation, % at 6.8 µM. 370,000 tested, 1% active;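 active = activation above the mean over all tested compounds plus 3 SD, cut at about 0.9% in these data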;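 note: 0% = DMSO-only wells and 100% = 3 µM delta7-dafachronic acid wells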
DAX1 inh: inhibitors of DAX1 repression of SF-1 activated StAR promoter | HEK293T StAR-luciferase reporter, SF-1/DAX-1 repression relief | inhibition, % at 6.8 µM | 370,000 tested, 1.1% active;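 active = inhibition above the mean over all tested compounds plus 3 SD, cut at about 3.6% in these data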;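 note: 0% = DAX-1 cells with DMSO and 100% = cells lacking DAX-1 with DMSO; higher inhibition means more luminescence from relief of DAX-1 repression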
Active calls of the source: *; ? = inconclusive; / = no result shown. Most compounds without a hit are left out; they make up all but 4.2% or so of the library.

SMILES	Wnt bcat act	esBAF inh	hgDAF12 agonist	hcDAF-12 act	ssDAF-12 act	DAX1 inh
CCCCCn1nnc2c(=O)oc3ccccc3c21	2	-11	-2	-1	1.1*	0
CCOc1cc(C(=O)NCCOC)cc(OCC)c1OCC	/	-4	2	2	1.5*	0
Cc1ccc(NC(=O)NCc2ccccn2)cc1Cl	1	15	4	-2	-1	-1
COc1cccc(/C=C2\Oc3ccc(O)cc3C2=O)c1O	38*	-65	7	6.0*	1.8*	4.0*
COc1ccc(NC(=O)CSCC(=O)Nc2sccc2C#N)cc1	-2	/	1	1	1.0*	0
COc1cccc(/C=C2\SC(N)=NC2=O)c1OS(=O)(=O)c1ccccc1	/	/	1	-1	1.1*	1
COc1cccc(NC(=S)N/N=C2\CC3CCC2(C)C3(C)C)c1 (stereo unspecified)	4	54*	8	2	-1	0
CCc1ccc(-c2cn3nc(-c4ccccc4)cnc3n2)cc1	1	/	2	0	-2	0
NC(=O)c1sc2nc(-c3cccnc3)ccc2c1N	0	/	3	0	-1	0
COc1ccc(S(=O)(=O)N(C)C[C@H]2Oc3ccc(NC(=O)Nc4cccc5ccccc45)cc3C(=O)N([C@@H](C)CO)C[C@H]2C)cc1	/	5	/	/	/	/
CNC[C@H]1Oc2ccc(NC(=O)Cc3cn(C)c4ccccc34)cc2C(=O)N([C@@H](C)CO)C[C@H]1C	/	-1	/	/	/	/
COc1cc(CC(=O)O)c(C(C)=O)cc1OC	/	48*	0	-2	-1	0
C[C@H](O)C#Cc1cnc2c(c1)C(=O)N([C@H](C)CO)C[C@H](C)[C@H](CN(C)C(=O)Nc1ccc(F)cc1)O2	/	4	/	/	/	/
Cc1ccc(/C=N\Nc2cn[nH]c(=O)c2Cl)cc1	-3	53*	4	2	-1	1
CCn1cc(Cl)c(C(=O)Nc2nccs2)n1	9	34	1	6.4*	0	1
O=C(CCN1C(=O)c2ccccc2C1=O)Nc1ccc(-c2cn3ccsc3n2)cc1	/	-8	1	-2	-1	0
O=C(N/N=C/c1ccccn1)c1ccco1	-4	/	10	0	0	1
CCOC(=O)CC(=O)CSc1nc2c(cc1C#N)CCCCCC2	/	29	0	1	-1	0
Cc1ccc(S(=O)(=O)N2CC[C@@H]3[C@H]2c2cc(-c4cccc(C#N)c4)ccc2N(C)[C@H]3CO)cc1	/	6	/	/	/	/
CC(C)C(=O)Nc1ccc2c(c1)C(=O)N(C)[C@H]1CC[C@H](CC(=O)NCc3ccccc3)O[C@H]1CO2	/	-2	/	/	/	/
Clc1ccc(OCc2nnc(-c3ccccc3Br)o2)c(Cl)c1	19	79*	4	1	-2	1
Nn1c(-c2ccccn2)nnc1-c1ccccn1	0	26	9	2	-1	1
CNC[C@@H]1Oc2ncc(-c3ccc(OC)cc3)cc2C(=O)N([C@H](C)CO)C[C@@H]1C	/	-1	/	/	/	/
C[C@@H]1CN([C@@H](C)CO)C(=O)c2cccc(NC(=O)Nc3ccccc3)c2O[C@H]1CN(C)C(=O)Nc1ccc2c(c1)OCO2	/	61*	/	/	/	/
CSc1nc(N)nc(SCC(=O)OC(C)C)c1C#N	17	4	1	4	-1	1
SMILES	Wnt bcat act	esBAF inh	hgDAF12 agonist	hcDAF-12 act	ssDAF-12 act	DAX1 inh
COc1cccc(OCc2cc(C(=O)N(C)C3CCOCC3)no2)c1	-1	/	1	4	-1	0
COc1ccc(C(C(=O)Nc2ccc(F)cc2)N2CCN(CC(=O)N3CCCC3)CC2)cc1 (stereo unspecified)	0	/	-2	-1	-1	4.2*
CCOC(=O)c1cc2c(s1)-c1c(C)cccc1OC2	16	64*	0	3	1	1
C[C@H](CO)N1C[C@H](C)[C@H](CN(C)CC2CC2)Oc2ccc(NC(=O)Cn3cnnn3)cc2CC1=O	/	-2	/	/	/	/
Cn1c(SCc2c(Cl)cccc2Cl)nnc1-c1cccs1	/	48*	0	-2	-2	0
Cc1cccnc1NC(=O)C1COc2ccccc2O1 (stereo unspecified)	-3	4	3	1	1.4*	1
O=C(NCCCn1ccnc1)c1sc2cc([N+](=O)[O-])ccc2c1Cl	6	63*	5	0	-1	-2
O=C(NCc1cccs1)Nc1ccc2c(c1)OCO2	/	63*	5	1	-1	2
C[C@H](CO)N1C[C@H](C)[C@H](CN(C)Cc2ccccn2)Oc2cc(-c3ccc(C#N)cc3)ccc2S1(=O)=O	/	-8	/	/	/	/
O=C1COc2ccc(OCc3ccc(F)cc3)cc21	/	22	12*	5	0	1
CN(C)Cc1c(O)ccc2c(=O)c(-c3ccc(Cl)cc3)coc12	-2	64*	3	2	-1	0
CCOc1ccc(C(=O)N2CCCC2)cc1OC	34*	0	1	0	-1	0
COc1ccc(/C=C/C(=O)NC(=S)NNC(=O)[C@H]2C[C@@H]2c2ccccc2)cc1OC	-8	1	-1	0	-1	0
O=C(CSc1ncnc2c1cnn2-c1ccccc1)NC1CCCC1	11	/	2	5.7*	0	1
O=C(Nc1ccccc1)OC1CC2CC1C1CCCC21 (stereo unspecified)	-1	/	12*	0	0	3
O=C(CSc1nnc(NC(=O)c2ccccc2[N+](=O)[O-])s1)NCC1CCCO1 (stereo unspecified)	1	-9	-2	2	-1	-1
Cc1nc2nc(N)nc(OCc3ccccc3)c2nc1C	50*	/	0	-1	-2	0
COc1ccc(-c2cnc3c(-c4ccc(F)cc4)cnn3c2N)cc1	43*	?	10	5	0	1
OCCc1ccc(-c2ccc(Cl)cc2)o1	1	52*	4	1	-1	1
CC(C)n1nnnc1C1c2ccccc2C(=O)N1Cc1cccc(F)c1 (stereo unspecified)	-2	/	-1	2	-1	3.8*
O=C(O)c1cccnc1Sc1ccccc1	/	/	-1	-2	-1	0
COc1ccc(NC(=O)CNC(=O)Cc2ccccc2)cc1	0	0	1	-1	0	0
CCN(Cc1nc2ccccc2n1C)c1ccccc1	0	7	6	4	2.1*	0
COc1cccc(-c2ccc3c(c2)[C@H]2[C@H](CCN2C(=O)NC2CCCC2)[C@H](CO)N3C)c1	/	16	/	/	/	/

Screening data deposited in PubChem by several laboratories.
